# Source: PubChem BioAssay
# This is a sample that favours compounds with a hit; in the whole collection about 10% have one here.
# PTEN del growth: growth suppression of PTEN-null HCT116, primary screen, cell-based, CellTiter-Glo; HCT116 PTEN-null viability, 60 h; stronger effect = lower value; viability, % at 10 µM; 140,000 tested, 1.2% active; AID 827, 2007;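 active means viability at or below a set limit, 4 SD under the median of all tested compounds, cut at about 3.7% in these data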;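 further: PTEN knockout HCT116 line with beta catenin targeted HCT116 as companion control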
# p97 inhibitor: inhibitors of human p97 ATPase, primary screen, biochemical. Transitional endoplasmic reticulum ATPase (Homo sapiens), P55072. recombinant p97 ATPase, Kinase-Glo ATP luminescence, 3 h. inhibition, % at 8 µM. 220,000 tested, 0.42% active. AID 1481, 2009; in the data active means inhibition above about 15%;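 further: 0% = DMSO vehicle and 100% = wells lacking enzyme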
# Target sequence (P55072 whole entry, looked up): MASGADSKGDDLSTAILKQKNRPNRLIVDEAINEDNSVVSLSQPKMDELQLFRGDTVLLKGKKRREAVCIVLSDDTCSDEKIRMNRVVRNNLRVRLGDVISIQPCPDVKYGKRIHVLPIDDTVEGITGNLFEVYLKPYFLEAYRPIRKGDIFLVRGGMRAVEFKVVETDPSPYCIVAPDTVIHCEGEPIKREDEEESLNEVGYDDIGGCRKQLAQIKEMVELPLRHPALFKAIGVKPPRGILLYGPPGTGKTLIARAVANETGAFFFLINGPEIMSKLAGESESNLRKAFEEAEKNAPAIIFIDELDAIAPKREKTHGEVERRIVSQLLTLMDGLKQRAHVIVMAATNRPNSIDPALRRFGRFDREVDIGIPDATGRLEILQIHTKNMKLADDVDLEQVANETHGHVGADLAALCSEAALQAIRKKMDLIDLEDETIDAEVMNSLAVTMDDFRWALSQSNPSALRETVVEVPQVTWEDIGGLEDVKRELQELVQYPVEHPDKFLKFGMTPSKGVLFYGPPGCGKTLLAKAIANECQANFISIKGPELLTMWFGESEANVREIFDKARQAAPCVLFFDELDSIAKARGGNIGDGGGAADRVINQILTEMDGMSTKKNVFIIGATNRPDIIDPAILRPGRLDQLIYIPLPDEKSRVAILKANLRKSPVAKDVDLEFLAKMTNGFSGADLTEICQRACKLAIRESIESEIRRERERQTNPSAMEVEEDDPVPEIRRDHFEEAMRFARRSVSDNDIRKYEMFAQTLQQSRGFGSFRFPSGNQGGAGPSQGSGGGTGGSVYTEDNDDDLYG
# HCT116 bCat-KO: primary screen for growth suppressors in beta-catenin knockout HCT116 cells (colon tumor, human). HCT116 beta-catenin knockout viability, CellTiter-Glo, 60 h; stronger effect = lower value. viability, % at 10 µM. 140,000 tested, 1.5% active;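 active means viability at or under a set limit, the compound median less 4 SD, cut at about 6% in these data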;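 further: 0% = Hyamine 1622 control at 20 µM and 100% = untreated cell control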
# ROMK mod: ROMK potassium channel modulators, primary screen, cell-based, thallium flux, MLSMR library; 130,000 tested, 2% active; B-score at 10 µM; AID 1918, 2009; ATP-sensitive inward rectifier potassium channel 1 (Homo sapiens), P48048; Tet-inducible ROMK, thallium flux fluorescence; actives lie on both sides;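 active means signal ratio slope over the read window, or its plate-corrected B-score, at least 3 SD from the plate mean, either direction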;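 further: B-score of the F/F0 ratio slope over 7 to 12 s after thallium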
# L major viab: Leishmania major promastigote growth inhibition, primary screen; AID 1063, 2008; Leishmania major promastigotes, resazurin fluorescence viability; inhibition, % at 10 µM; 200,000 tested, 9% active; in the data active means inhibition above about 50%;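 further: promastigotes grown with compound for 44 hours at 28 °C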
# INS promoter inh: inhibitors of insulin promoter-driven GFP, primary screen, imaging, TRM-6 cells (human fetal islet line), eGFP reporter, cell count | reporter expression induced with tamoxifen | inhibition, % at 2 µM | 130,000 tested, 0.9% active;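 active means inhibition above the mean plus 3 SD, with well images judged a real hit on visual review, cut at about 60% in these data, passing the limit was not always enough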
# Numbers without * were called inactive; . = no result given.
SMILES,PTEN del growth,p97 inhibitor,HCT116 bCat-KO,ROMK mod,L major viab,INS promoter inh
Cn1c(=O)c(C(=O)COc2ccc(F)cc2Cl)c(N)n(Cc2ccccc2)c1=O,.,1,.,1.9,56*,-45
CC(C)c1csc(CN2CCC(N3CCC(C(=O)N4CCOCC4)CC3)CC2)n1,.,3,.,1.2,41,.
COc1ccc(/C=C/C(=O)NC(=S)Nc2ccc(C(=O)O)cc2)cc1,84,-2,80,0.68,69*,27
CCCCn1c(NC(=O)c2ccccc2)c(C#N)c2nc3ccccc3nc21,38,40*,51,.,97*,.
CSc1ccc(C(=O)/C=C/c2ccc(N)cc2)cc1,8,-5,7,.,19,16
Cc1nc(NCCCN2CCOCC2)c2oc3ccccc3c2n1,92,3,88,0.22,97*,56
O=S(=O)(c1ccc(Cl)c(Cl)c1)c1snnc1-c1ccccc1,1.3*,23*,1.2*,-0.49,100*,-72
CCCCC[n+]1ccn(-c2nc3ccccc3nc2[N-]S(=O)(=O)c2ccc(C)cc2)c1,83,-3,94,.,100*,-58
COCCCN(CC(=O)Nc1ccc(N2CCOCC2)cc1)S(=O)(=O)c1ccccc1,.,7,.,-0.51,0,.
C=CCn1c(-c2ccc(OC)cc2)nc2ccccc21,76,4,78,.,96*,27
Cc1oc2c(CN3CCOCC3)c(O)ccc2c(=O)c1-c1ccc(Br)cc1,100,-2,103,0.36,99*,-3
CCOC(=O)Cc1csc(NC(=O)Cn2c(=O)oc3ccccc32)n1,.,0,.,-0.22,.,.
O=C(/C=C/c1ccccc1)Nc1ccc(C(=O)N2CCCCC2)cc1,.,3,.,-0.65,1,.
CC(C)CCOCC(=O)Nc1cccc(C(=O)O)c1,99,1,97,.,-9,-12
Cc1ccc(-n2nnc(-c3ccnc4ccccc34)n2)cc1,.,2,.,.,-4,.
CCOc1ccc(S(=O)(=O)NCc2ccc(OC)cc2)c2cccnc12,98,3,96,0.74,90*,0
N#CC1=C(N)SC(N)=C(C#N)C1Cc1ccccc1,107,-1,94,.,55*,55
COc1ccc(CCNC(=O)CNC(=O)Cn2ccc3ccccc3c2=O)cc1OC,.,7,.,0.31,.,.
Cc1sc(NC(=O)c2ccco2)c(C(c2cccnc2)N2CCCC2)c1C (stereo unspecified),68,0,70,.,99*,23
Cc1ccc2nc3c(c(N)c2c1)CCN3c1ccccc1,79,4,86,.,89*,.
CC(C)S(=O)(=O)N1CCCC(C(=O)c2cccc(Cl)c2)C1 (stereo unspecified),.,-10,.,-0.72,4,.
COc1cccc(OCCCN2CCCCC2)c1,103,4,94,.,96*,28
CC1(C)CCN(Cc2ccccc2)C1CC#N (stereo unspecified),100,2,107,0.026,44,.
COC(=O)c1sc2nc(C)nc(SCC(=O)C(C)(C)C)c2c1C,.,-1,.,.,13,43
O=C(c1ccccc1)C1CCN(CC(=O)N2CCN(c3ccccc3)CC2)CC1,.,0,.,-0.9,92*,.
SMILES,PTEN del growth,p97 inhibitor,HCT116 bCat-KO,ROMK mod,L major viab,INS promoter inh
Cc1ccc(N2CCN(c3ccc(NC(=O)CCC(=O)O)cc3)CC2)cc1,107,2,92,1.3,-5,73*
Cc1nn2c(C(F)(F)F)cc(-c3ccc(Cl)cc3)nc2c1C(=O)N1CCOCC1,91,4,95,0.91,92*,79*
COC(=O)c1c(N2C(=O)CC(Sc3ncccc3C(=O)O)C2=O)sc(C)c1C (stereo unspecified),.,5,.,.,.,.
CC1(C)CC(=O)c2sc(NC(=O)c3ccco3)nc2C1,81,-11,91,.,14,.
CC(=O)NC(CCCN1C(=O)c2ccccc2C1=O)c1nnn(C)n1 (stereo unspecified),94,4,100,0.2,-8,-50
COc1ccc(/C=C2\SC(=O)N(CCC(=O)Nc3ccccc3)C2=O)cc1OC,78,7,84,.,53*,4
CCN(CC)C(=O)COc1ccc(/C(C)=N/Nc2ncc(Cl)cc2Cl)cc1,.,2,.,.,.,.
CC(C)COc1ccc(C(=O)Nc2ccc(SC(F)F)cc2)cc1,93,6,83,.,52*,-19
O=C(NNc1cc(Br)c(O)c(Br)c1)c1ccccc1,.,3,.,0.052,88*,.
CCOC(=O)C1(CCOC)CCN(Cc2ccc3nonc3c2)CC1,.,0,.,.,.,.
CN(Cc1ccccc1)c1nc2nonc2nc1N1CCCC(CN2CCCC2=O)C1 (stereo unspecified),.,3,.,.,.,.
Clc1ccccc1Cc1noc(CN2CCN3CCCC3C2)n1 (stereo unspecified),.,0,.,0.88,75*,.
COc1ccc(C(=O)Cn2c(NCCO)nc3ccccc32)cc1OC,101,1,100,.,-4,87*
O=C(NCCCN1CCCC1=O)c1ccc(Cl)c(Cl)c1,.,2,.,0.52,-5,-15
CCCCn1nc(CC(=O)NCCN(CC)CC)c2ccccc2c1=O,.,7,.,-0.04,.,.
COc1ccc(CN(CCN(C)C)Cc2ccccc2)c(OC)c1,52,-1,46,-1.1,100*,40
Fc1ccccc1C(c1nnnn1C1CCCC1)N1CCN(Cc2ccccc2)CC1 (stereo unspecified),80,-4,88,.,61*,36
O=C(Nc1ccccc1)NC1CCN(Cc2c(F)cccc2Cl)CC1,.,5,.,.,.,.
COc1cc(CNCc2cccs2)ccc1OCC(=O)NC(C)(C)C,88,-5,90,.,89*,-125
CC1=C(C(=O)Nc2cccnc2)C(c2cccnc2)n2nc(-c3cccs3)nc2N1 (stereo unspecified),96,6,97,.,84*,38
O=C(CSc1nc2c(c(C(F)(F)F)n1)CCc1ccccc1-2)NCc1ccccc1,82,2,88,0.91,-4,26
COc1cccc(-c2csc(N3CCN(C(=S)Nc4ccccc4Cl)CC3)n2)c1,81,-3,70,.,100*,.
NS(=O)(=O)c1ccc(CNS(=O)(=O)c2cc(Cl)ccc2Cl)cc1,.,6,.,.,.,.
COc1ccc(N2CCN(C(=O)CN3CCN(c4nc(-c5ccc(F)cc5)cs4)CC3)CC2)cc1,.,6,.,0.17,44,.
COc1cc(OC)cc(C(=O)N[C@H](C(=O)OCC(N)=O)C(C)C)c1,87,-3,90,.,-1,-37
CCN(Cc1ccccc1)c1ccc(/C=N/N=C(N)N)cc1,1.7*,11,1.4*,-2.8,100*,-27
O=C(Nc1ccccc1N1CCCCC1)c1ccc(Cl)c([N+](=O)[O-])c1,.,0,.,-0.032,17,.
